In all, about 96,000 compounds went through this assay and about 19,000 (20%) were called active. These entries were drawn from the full list. Values without a mark were called inactive.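 Rule for the calls: active = blocking of liver enzyme CYP2C9 beyond about 50% at 5 µM (limit read from the data); inactive = the rest.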
target: Cytochrome P450 2C9 (Homo sapiens) (UniProt P11712); assay: blockers of cytochrome P450 2C9 activity – biochemical, luminescence, ADME assay, primary screen (AID 777); details: CYP2C9 Supersomes, luciferin-H conversion, at 5 µM, active compounds read high
Sequence (P11712 whole entry, looked up): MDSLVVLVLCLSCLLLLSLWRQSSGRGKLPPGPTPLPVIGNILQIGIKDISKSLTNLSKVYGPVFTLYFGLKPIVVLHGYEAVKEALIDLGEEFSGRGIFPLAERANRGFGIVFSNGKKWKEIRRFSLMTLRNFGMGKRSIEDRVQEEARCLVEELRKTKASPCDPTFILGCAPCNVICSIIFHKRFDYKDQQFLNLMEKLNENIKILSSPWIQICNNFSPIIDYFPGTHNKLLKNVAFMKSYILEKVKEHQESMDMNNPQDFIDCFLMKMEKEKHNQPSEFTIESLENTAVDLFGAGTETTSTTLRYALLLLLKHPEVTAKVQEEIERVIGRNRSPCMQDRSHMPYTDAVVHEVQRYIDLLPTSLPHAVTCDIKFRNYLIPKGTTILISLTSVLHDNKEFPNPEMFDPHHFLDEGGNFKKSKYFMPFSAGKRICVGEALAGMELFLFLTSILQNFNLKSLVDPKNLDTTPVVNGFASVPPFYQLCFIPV

SMILES	inhibition
N#Cc1nc(N)nc(N(c2ccccc2)c2ccccc2)n1	19.9%
CC(C(=O)N1CCOCC1)N1c2cccc3cccc(c23)S1(=O)=O (stereo unspecified)	-30.6%
O=C(CSCc1ccccc1)N1CCc2ccccc21	-12.4%
O=C(Nc1cc(-c2nn(CC(=O)N3CCCCC3)c(=O)c3ccccc23)ccc1N1CCOCC1)c1ccc(Cl)cc1	0.2%
CSc1nc(C)nc2c1c(=O)n(C)c(=O)n2C	-6.6%
CS(=O)(=O)c1ccc2nc(NC(=O)C3C4C=CC(C4)C3C(=O)O)sc2c1 (stereo unspecified)	-5.4%
O=C(COC(=O)c1ccccc1NC(=O)c1ccco1)Nc1ccc2c(c1)OC(F)(F)O2	76.1% (active)
O=C(/C=C/c1ccco1)Nc1cccc(-c2nc3ccccc3[nH]2)c1	81.3% (active)
CCc1nnc(NC(=O)CSc2nc3c(c(=O)n2-c2ccccc2OC)SCC3)s1	7.3%
CCOC(=O)N1CCN(C(=O)c2cn(C)c3ccc(S(=O)(=O)N4CCCC4)cc3c2=O)CC1	-6.2%
CC(c1nnc(SCC(=O)Nc2sccc2C#N)n1-c1ccc(Cl)cc1)N(C)C (stereo unspecified)	50.8% (active)
Cc1ccc(NC(=O)COc2ccc(-n3ccnc3)cc2)cc1Cl	95% (active)
Cn1cc(CCC(=O)NCc2ccc3c(c2)OCO3)c2ccccc21	-124%
Cc1cc(C)c(C#N)c(SCc2[nH]nc3c2C(c2ccccc2)C(C#N)=C(N)O3)n1 (stereo unspecified)	18.4%
O=C(OCN1C(=O)c2ccccc2C1=O)/C(=C\c1ccco1)NC(=O)c1ccccc1	14%
COc1ccccc1-n1cnc2cc(C(=O)NCC3CCCO3)ccc21 (stereo unspecified)	-36.5%
CCSc1nc(-c2ccc(OC)cc2)cc(-c2ccc(OC)cc2)c1C#N	75.3% (active)
COC(=O)c1c(NC(=O)CSc2nncs2)sc2c1CCCCC2	91.9% (active)
C=CCOc1nc2c(c(=O)n(C)c(=O)n2C)n1Cc1ccc(Cl)cc1Cl	8.1%
CCCNC(=O)N1CCN(C(=O)NCCC)CC1	2.7%
FC(F)(F)c1cc(C(F)(F)F)c2ccc(N3CCN(c4ccccc4)CC3)nc2n1	-7.6%
COc1ccc2oc(=O)c(C(=O)N3CCN(c4ccccc4F)CC3)cc2c1	28.7%
CCCc1nc2sc3c(c2c(=O)n1NC(=O)CCCl)CCCC3	85% (active)
CCc1ccc(CNC(=O)C2CCCN(c3nc4ccccc4o3)C2)cc1 (stereo unspecified)	45%
COCCn1c(-c2ccc(OC)c(OC)c2)nc2ccccc21	-20%
O=C(CSc1ncccn1)NCCc1ccccc1	17%

SMILES	inhibition
Nc1nonc1-c1noc(-c2ccc(Br)o2)n1	2.6%
CC1CCN(c2oc(-c3ccccc3F)nc2C#N)CC1	80% (active)
N#Cc1c(NC(=O)CSc2nc3ccccc3c(=O)n2Cc2ccco2)sc2c1CCCC2	3.9%
COc1ccc(C(=O)CSc2nnc(COc3ccccc3)n2Cc2ccco2)cc1	55.9% (active)
CCn1nnc(NC(=O)c2cc(Cl)c(OC)c(Cl)c2)n1	-1.7%
C=CCNc1nnc(C)c2ccccc12	-15.2%
Cc1oc2nc(SCC(=O)Nc3ccc(S(N)(=O)=O)cc3)nc(NC(=O)c3ccccc3)c2c1C	15%
CCc1ccc(CNC(=O)C2CC(=O)N(CCc3ccc(C)cc3)C2)cc1 (stereo unspecified)	54.1% (active)
O=C(NCc1ccccn1)c1cnc2sccn2c1=O	-4%
COc1cc(OC)c(C(=O)NC2CC(C)(C)NC(C)(C)C2)cc1OC	-0.9%
CCOc1ccc(NC(=O)CCS(=O)(=O)c2cccc3nsnc23)cc1	33.7%
COC(=O)c1ccc(C(=O)OC)c(NC(=S)N2CCCCC2)c1	14%
CCOC(=O)CSc1nnc(NC(=O)c2cccc(S(=O)(=O)N3CCCCC3)c2)s1	35.5%
COc1ccc(S(=O)(=O)N2CCC(C(=O)N3CCOCC3)CC2)cc1OC	43.3%
c1ccc2c(c1)OCC(CNc1ncnc3nc[nH]c13)O2 (stereo unspecified)	10.3%
Cc1cc(C)nc(NC(=O)C(C)N2C(=O)c3ccccc3C2=O)n1 (stereo unspecified)	-15.6%
CCOc1ccc(NC(=O)CN(C)CC(=O)Nc2cccc(Cl)c2C)cc1OCC	56.1% (active)
CCOC(=O)c1cccc(NC(=O)CN(c2ccc(C)cc2)S(=O)(=O)c2c(C)noc2C)c1	65.9% (active)
Cn1c(=O)cc(SCC(=O)N2CCCC2)c2cc(Cl)ccc21	0.1%
Cc1cc(C(=O)Nc2ccccc2N2CCOCC2)c2ccccc2n1	58.2% (active)
Cc1noc(C)c1CSCC(=O)Nc1nc2ccc(Oc3ccccc3)cc2s1	44.1%
COC(=O)c1ccc(NCC(=O)c2ccccc2)cc1	48.7%
COc1ccc(N2C(=O)CN=C2Nc2cccc(C)c2C)cc1OC	10.9%
COc1ccc2[nH]c3ccc(OC)cc3c2c1	26.8%
O=C(CCCOc1ccccc1)Nc1cccc(C(=O)O)c1	9.5%
